Data as given in ChEMBL document CHEMBL3988442, “University of Dundee, Small-Polar-MMV Screening Library” (2021).
About 13,000 (27%) of roughly 48,000 compounds showed an effect of 50% or more. Some of the results follow.

Tested on: Wolbachia pipientis
Assay: Anti-Wolbachia Cell-Based Screen
Assay type: functional
Set-up: scale not given: in the data most compounds retested in dose-response had high values
Conditions: 5 µM

Compound | Percent Effect
CCOC(C)C(=O)Nc1cc(S(=O)(=O)NC2CC2)ccc1F (stereo unspecified) | 0.6608%
CC(Sc1nnc(C2CC2)n1CC(N)=O)c1ccc(F)c(Cl)c1 (stereo unspecified) | -2.548%
CC(C(=O)NCC(C)(C)c1ccc(Br)cc1)n1cncn1 (stereo unspecified) | 77.11%
Cc1cscc1C(=O)Nc1cncnc1N(C)C | -5.667%
COc1ccc(CC(=O)NCCCc2nnc3nc(C)cc(C)n23)cc1 | 140.8%
Cc1[nH]ccc1C(=O)N1C[C@H]2CC[C@@H]1CN(S(=O)(=O)N(C)C)C2 | -3.55%
CC(C)OCc1ncn2c1CN(CC1CC1)CCC2.O=C(O)C(F)(F)F | 10.37%
O=C(Cn1cnc(-c2cccs2)cc1=O)Nc1cccnc1 | 14.09%
CN(C)c1ccc(C(=O)N2CCCc3cc(OC(F)(F)F)ccc32)cn1 | 0.3128%
CCC(NC(=O)CC(F)(F)F)c1ccccc1OCC(=O)N1CCCC1 (stereo unspecified) | -4.718%
O=C(Nc1cccnc1-n1cncn1)C1CCC1 | -13.11%
N#Cc1cccc(CS(=O)(=O)NCCC(O)c2ccccc2)c1 (stereo unspecified) | 7.655%
Cc1nc(CN2CCN(C(=O)CC(C)(C)c3ccccc3)CC2)no1 | 6.376%
CC1(C)CC(N(Cc2cccnc2)Cc2cccnc2)CC(C)(C)N1.O=C(O)CC(O)(CC(=O)O)C(=O)O | 81.01%
Cc1nc2c(c(NCc3ccc(-c4ccccn4)s3)n1)CCNCC2 | 3.518%
CC(C)N1Cc2cccc(NCC(=O)N(C)C)c2C1 | -13.34%
COc1ccc(F)cc1CN1CCCC1Cn1nc(C)nc1C (stereo unspecified) | 149.5%
O=C(CCn1cccc1)N1CCc2[nH]nc(COc3ccccc3)c2C1 | 87.66%
Cc1nc([C@@H]2C[C@@H]3CCN(C(=O)c4ccnnc4)C[C@H]3O2)sc1C | 3.729%
CC(C)Nc1ccnc(N2Cc3cnc(C(C)(C)C)nc3C2)n1 | 10.33%
CCc1cnc(CNc2cccc3c2CCN(S(=O)(=O)CC)C3)o1 | -1.845%
CCOCCN1CCN(Cc2nc(C)no2)CC1CC (stereo unspecified) | -13.77%

Compound | Percent Effect
Nc1cc(C(=O)NCC2CCN(Cc3ccncc3F)C2)ccn1 (stereo unspecified) | -104.6%
Cc1cccc(-c2nc(CN3CCc4c(ncn4C)C3)no2)c1 | 5.431%
Cc1cnc(NC(=O)c2cccc(CN(C)Cc3snnc3C)c2)s1 | -4.019%
CCc1noc(C)c1C(=O)N1CCCC1c1c(C)nn(C)c1OC (stereo unspecified) | -9.828%
CC1=C(C(=O)NCc2cccnc2-n2cnc3ccccc32)OCCO1 | -15.12%
O=C(N1CCCC1)N1C[C@@H]2CN(Cc3ccoc3)CCO[C@@H]2C1 | 26.69%
CCOc1ccnc(N2CCN(C(=O)C(C)(C)C#N)CC2)n1 | 0.4658%
Cc1noc(NCc2cn(C)nc2-c2cccnc2)n1 | 76.51%
O=C(c1cc(F)ccc1F)C1CCN(C(=O)c2cnccn2)CC1 | 120.4%
O=c1ccc(-c2ccccc2F)nn1CCN1CCCS1(=O)=O | -2.823%
Cc1ccccc1C(=O)NC1CCN(c2cnn(C)c2)C1=O (stereo unspecified) | -0.04337%
COc1ccc(N2CCN(C(=O)Cn3nc(C)c(C)c3C)C(C)C2)cc1 (stereo unspecified) | -0.23%
CC(C)[C@H]1CN(Cc2ccncc2)C[C@@H]1NC(=O)C1(C#N)CCOCC1 | 101.3%
COC(=O)c1cccn1C1CCN(C(=O)c2cn[nH]c2C)CC1 | 1.064%
CNC(=O)[C@H]1C[C@H]2OCC[C@H]2N(CC2CCOCC2)C1.O=C(O)C(F)(F)F | -4.721%
Cc1cc(C)n(CC2CCCN2C(=O)c2cc[nH]n2)n1 (stereo unspecified) | 9.629%
CCc1n[nH]c(C2CN(CCCOc3cccc(C)c3)CCO2)n1 (stereo unspecified) | 13.14%
Cc1cc(NCCc2c(C)n[nH]c2C)nc(-c2cccnc2)n1 | 90.29%
CCOC1CC2(CCN(Cc3cnn(C)c3)CC2)c2ccc(C)cc21 (stereo unspecified) | -1.962%
CS(=O)(=O)NCC1CCCCN1Cc1cccc(C#N)c1 (stereo unspecified) | 20.87%
COc1cc(CN2CCCCCC2c2cccs2)cc(OC)c1OC (stereo unspecified) | 88.88%
O=C1C[C@H]2CC[C@@H](CN1)N2C(=O)CCc1ccccc1 | 110.6%

Compound | Percent Effect
Cc1cnc(N(C)CCCc2cnn(C)c2)nc1N(C)C | 116.9%
CCOC(=O)[C@]12CCCN(Cc3cccs3)C[C@H]1CN(CCOC)C2.O=C(O)C(F)(F)F.O=C(O)C(F)(F)F | 131.5%
CN(C)CCN1CCOCC2(CCCN(C(=O)c3cccc(O)c3)C2)C1 (stereo unspecified) | -3.261%
CC(C)c1nc2oc(C(=O)N3CCOCC3)c(N)c2c2c1CCCC2 | 100.5%
CC(C)SCc1cccc(NC(=O)NCCc2nnc[nH]2)c1 | 5.819%
CC(=O)CSc1nc2c(cnn2CCO)c(=O)[nH]1 | 136.9%
Cc1[nH]c2ccc(CNC3CCN(Cc4ccccn4)CC3)cc2c1C | -2.213%
O=C(NC1CCN(C2CC2)CC1)c1cc(Cl)ccc1-n1cnnn1 | -15.3%
N#Cc1c(Cl)nsc1N1CCN(CC2CC2)CC1 | 5.491%
CC(C)=CCN1CCN(C(=O)c2snnc2C)[C@H]2CS(=O)(=O)C[C@H]21 | -1.087%
CCc1n[nH]c(C2CN(C(=O)c3cnc[nH]3)CCO2)n1 (stereo unspecified) | -7.128%
CCCS(=O)(=O)N1CCO[C@H]2[C@H](OCc3ccccn3)CC[C@@H]21.O=C(O)C(F)(F)F | -14.38%
COc1cccc(OC)c1CN1CCC2(CC(Nc3ccncn3)C2)C1 (stereo unspecified) | 4.398%
CCN(C)S(=O)(=O)c1ccc(Cl)cc1C#N | -3.723%
CCc1[nH]ncc1C(=O)N1CCCC(n2cccn2)C1 (stereo unspecified) | -0.4405%
COc1ccc(OCc2sc(C3(O)CCCNCC3)nc2C)cc1.Cl (stereo unspecified) | -5.149%
COC(=O)c1ccc(NC(=O)CN2CCCCC2C2OCCO2)cc1 (stereo unspecified) | -2.306%
Cc1ccc(NCc2cnc3n2CCN(c2ncccn2)CC3)nn1 | 97.55%
COCCN(Cc1cnn(C)c1)c1nc(C)nc2sccc12 | 10.56%
CS(=O)(=O)NCc1cncc2c1CCN(C(=O)N1CCCC1)C2.Cl | 112.8%
CN(C)S(=O)(=O)N1CC[C@]2(C[C@@H](OCc3ccccn3)CO2)C1.O=C(O)C(F)(F)F | -10.12%
c1ccc(OCC2CC3(CCN(Cc4ccncc4)CC3)CO2)nc1 (stereo unspecified) | 4.031%

Compound | Percent Effect
COCCOc1ccc(NC(=O)N2CCOC(C(N)=O)C2)cc1F (stereo unspecified) | 100.1%
COCCN(C)C(=O)c1nc2c(s1)CCCN2C(=O)C1CC1 | 11.31%
CC(=O)N[C@@H]1CN(Cc2nccn2C)C[C@H]1c1ccc(C)cc1 | -2.996%
Cc1nn(C)cc1C(C)Nc1ncc(C(N)=O)cc1Cl (stereo unspecified) | -11.95%
CN(C)C(=O)C1CN(Cc2c[nH]cn2)CCN(C2CCOCC2)C1 (stereo unspecified) | -9.527%
CCN(CC)c1ccc(NC(=O)NCC2(C(N)=O)CCOCC2)cn1 | -0.5907%
CC(C)N1CCOCC2(CN(Cc3cccs3)CCO2)C1.O=C(O)C(F)(F)F.O=C(O)C(F)(F)F (stereo unspecified) | 7.639%
Cc1ccccc1C(C)NC(=O)CN1CCN(Cc2ccc(Br)s2)CC1 (stereo unspecified) | 1.299%
CN1CCN(CCc2ncnn2-c2ccc3c(c2)OCO3)CC1 | -0.8313%
COc1ccc(OC)c(C(C)NC(=O)Nc2nnc(C)s2)c1 (stereo unspecified) | -19.71%
O=C(NC1CC1)[C@H]1C[C@H]2OCC[C@H]2N(Cc2ccc(F)cc2)C1.O=C(O)C(F)(F)F | -3.794%
CCS(=O)(=O)N1Cc2ccnn2CC(c2nc(C)no2)C1 (stereo unspecified) | -5.084%
COC(=O)c1ccc(Cl)c(CN(C)Cc2ncnn2C)c1 | -12.36%
CS(=O)(=O)Cc1ccc(NC(=O)Cc2cccnc2)cc1F | 17.36%
CCOc1ccc(-c2ccnc(COc3ccccc3)n2)cc1C(=O)O | -3.347%
Cc1nc(C)c(C)c(N(C)CCCc2nccn2C)n1 | 1.22%
COCCN1CCC2(COCCN(C(=O)Cc3cccs3)C2)C1.O=C(O)C(F)(F)F (stereo unspecified) | 3.842%
CCN(CC(C)C#N)C(=O)CNc1ccc(C(N)=O)c(C)c1 (stereo unspecified) | 94.3%
CCc1cc(C(=O)N2CCc3nc4c(C)csc4c(=O)n3CC2)on1 | 101.2%
COCCN1CCC(NCc2c(F)cccc2F)C1 (stereo unspecified) | 93.26%
CCc1n[nH]c(C2CN(C(=O)c3ccc4c(c3)CCCC4)CCO2)n1 (stereo unspecified) | 128.9%
Cc1ccc(OCC(=O)N2C[C@@H]3CN(C)CCO[C@@H]3C2)cc1.O=C(O)C(F)(F)F | -15%

Compound | Percent Effect
COc1cccc(CN2CCCC(c3nn(C)c4nccnc34)C2)c1.Cl (stereo unspecified) | 110.8%
COC(=O)[C@@H](Nc1nc(C2CCCC2)nc2c1cnn2C)[C@@H](C)O | -8.342%
CN(Cc1cccnc1)C1CC2(CCN(c3ncccn3)CC2)C1.O=C(O)C(F)(F)F.O=C(O)C(F)(F)F | 96.99%
CC(C)c1cc(C(=O)N2C[C@H]3CC[C@@H]2CN(Cc2ccccn2)C3)no1 | -1.053%
CCN1CCC(c2nc3ccc(NC4CCC4)cn3n2)CC1.O=C(O)C(F)(F)F | 79.67%
Cc1nn(-c2ccccc2)nc1C(=O)NCC(c1ccco1)N(C)C (stereo unspecified) | -4.253%
CC(C)c1n[nH]c(C2CN(C(=O)CCn3ccccc3=O)CCO2)n1 (stereo unspecified) | 2.958%
CCOc1nc2cnccc2n(CC(=O)Nc2ccccc2OC)c1=O | 90.9%
COc1ncccc1C(=O)N1CCC(CNC(C)=O)CC1 | -0.8543%
Cc1nnc2n1CCN(Cc1nc3ccccc3o1)C2 | 13.24%
CC1(C(=O)NCCCOc2ccccc2F)CC(=O)N2C=CC=CC2=N1 (stereo unspecified) | 94.6%
CC(C)(C)c1cnc(CN2CCC(NC(=O)C3CCOCC3)CC2)o1 | -13.41%
Cc1cc(C)n(C2CCCN(C(=O)CCNS(C)(=O)=O)C2)n1 (stereo unspecified) | 0.7954%
O=C(O)[C@@H]1CN(C(=O)c2ccc(F)c(F)c2)C[C@H]1c1cccc(F)c1 | 133.7%
N#Cc1cccnc1N1CCCN(C(=O)CCn2cncn2)CC1 | 103.6%
c1nc2n(c1CN1CCOCC1)CCN(C1CCOC1)CC2 (stereo unspecified) | -7.987%
CC(C)CN1CC(O)CN(S(=O)(=O)c2ccc(F)cc2)CC1=O (stereo unspecified) | 103.6%
Cc1cc(NC(=O)NCCc2ccccc2)n(C)n1 | -5.779%
